Hits are enriched below; roughly 2.4% of the tested compounds scored in any of these assays.
cardiac RTF act = cardiac RTF calcium sensitivity activators, primary screen, biochemical, IANBD-TnC fluorescence, EC20 calcium | Troponin I, cardiac muscle (Homo sapiens) + Troponin T, cardiac muscle (Homo sapiens) + … | IANBD-labeled TnC RTF fluorescence at EC20 calcium; 0% EC20 calcium, 100% full calcium | activation, % at 7.2 µM | hit rate 0.24% among 340,000;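 active means activation above the mean over all tested compounds plus 3 SD, cut at about 30% in these data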;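 further: rise in fluorescence read as greater calcium sensitivity of cardiac thin filaments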
CRFBP-R2 agonist = agonists of CRF-BP/CRF-R2 complex, primary screen, cell-based, HEK293, calcium dye fluorescence, uHTS; CRF-binding protein / CRF receptor 2 complex (human); calcium dye fluorescence (FLIPR); percent of saturating CRF peptide response; activation, % at 13.2 µM; hit rate 0.46% among 350,000;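 active means activation of at least 50%, plus an integration ratio under a set limit after plate pattern correction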;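 further: plate controls were neutral control wells without compound for no effect and CRF at EC100 for full effect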
CRFBP-R2 block = antagonists of CRF-BP/CRF-R2 complex, primary screen, cell-based, HEK293, calcium dye fluorescence, uHTS | CRF-induced calcium fluorescence | inhibition, % at 11.8 µM | hit rate 0.59% among 350,000 | AID 588475, 2011;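 active means inhibition of the ligand-induced calcium signal above about 50% at the single tested concentration, limit read from the data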
ANO1 block = TMEM16A chloride channel inhibitors, primary screen, cell-based, HTS; Anoctamin-1 (Mus musculus), Q8BHY3; HEK293 TMEM16A/YFP iodide influx fluorescence, ionomycin; normalized B-score (activity score, 25-100; higher = stronger inhibition) at 10 µM; hit rate 1.2% among 310,000; AID 588511, 2011;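 active means ratio plate-corrected score three or more library SD toward inhibition, starting fluorescence score within five deviations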;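 further: score derived from kinetic fluorescence span divided by baseline fluorescence per well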
Target sequence (Q8BHY3 whole entry, looked up): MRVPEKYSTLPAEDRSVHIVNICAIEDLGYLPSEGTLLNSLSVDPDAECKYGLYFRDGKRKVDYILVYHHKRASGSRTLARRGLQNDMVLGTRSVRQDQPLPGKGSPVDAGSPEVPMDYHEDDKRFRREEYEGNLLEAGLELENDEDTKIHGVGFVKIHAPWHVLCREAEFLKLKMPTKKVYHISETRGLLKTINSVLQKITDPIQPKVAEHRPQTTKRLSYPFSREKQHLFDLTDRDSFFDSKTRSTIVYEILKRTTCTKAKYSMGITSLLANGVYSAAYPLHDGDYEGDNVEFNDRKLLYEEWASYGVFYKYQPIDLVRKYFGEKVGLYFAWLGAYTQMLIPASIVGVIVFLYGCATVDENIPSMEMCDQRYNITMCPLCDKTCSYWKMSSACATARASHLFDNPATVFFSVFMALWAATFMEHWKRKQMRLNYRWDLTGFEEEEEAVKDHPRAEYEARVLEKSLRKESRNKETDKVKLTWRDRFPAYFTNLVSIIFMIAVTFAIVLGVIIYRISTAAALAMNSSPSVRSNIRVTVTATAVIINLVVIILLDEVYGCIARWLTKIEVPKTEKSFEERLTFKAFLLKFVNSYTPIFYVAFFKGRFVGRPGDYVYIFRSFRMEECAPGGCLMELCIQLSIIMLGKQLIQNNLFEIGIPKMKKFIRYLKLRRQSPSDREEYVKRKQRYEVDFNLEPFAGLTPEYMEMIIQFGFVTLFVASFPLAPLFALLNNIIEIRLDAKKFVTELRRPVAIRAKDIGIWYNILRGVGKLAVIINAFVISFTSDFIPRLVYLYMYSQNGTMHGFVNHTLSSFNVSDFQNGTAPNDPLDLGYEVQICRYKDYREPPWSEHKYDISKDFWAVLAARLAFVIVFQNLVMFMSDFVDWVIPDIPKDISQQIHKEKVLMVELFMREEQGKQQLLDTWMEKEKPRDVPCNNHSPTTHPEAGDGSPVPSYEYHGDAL
RTF Ca sens inh = cardiac RTF calcium sensitivity inhibitors, primary screen, biochemical, IANBD-TnC fluorescence, EC70 calcium; Troponin I, cardiac muscle (Homo sapiens) + Troponin T, cardiac muscle (Homo sapiens) + …; IANBD-labeled cardiac RTF, Ca2+ fluorescence; inhibition, % at 7.15 µM; hit rate 0.12% among 340,000;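 active means inhibition above the mean inhibition of all tested compounds plus 3 SD, cut at about 17% in these data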;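 further: assay run at fixed EC70 calcium of 1.6 mM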
ANO1 activ = TMEM16A chloride channel activators or potentiators, primary screen, cell-based, HTS. Anoctamin-1 (Mus musculus), Q8BHY3. HEK293 TMEM16A/YFP-H148Q/I152L, iodide quench fluorescence; hits give low values. B-score at 10 µM. hit rate 0.3% among 340,000;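 active means fluorescence-ratio B-score plate-corrected deviation score at least 3 library SD below zero, with starting fluorescence score within 5 deviations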;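 further: channel opened by trigger with iodide after compound preincubation; score built on the fluorescence ratio of max minus min over baseline; more negative score means more quench and so TMEM16A activation or potentiation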
TMEM16A reconf = TMEM16A chloride channel inhibitors, confirmation, cell-based, re-confirmation. AID 652189, 2013. HEK293 TMEM16A/YFP-H148Q, iodide quench fluorescence; ionomycin added to raise cell calcium. inhibition, % at 10 µM. hit rate 39% among 2,300. shares compounds with ANO1 block;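 active means mean duplicate percent inhibition, scaled so buffer wells are 0 and the reference blocker 100, over three buffer SD above buffer mean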
HEK293 Ca mobil = calcium mobilization in TMEM16A/YFP HEK293 cells, confirmation, counter-screen for TMEM16A inhibitor project; shares compounds with ANO1 block; Fluo4 calcium mobilization; calcium response (% of ionomycin), % at 10 µM; hit rate 2% among 2,300;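 active means duplicate-averaged calcium signal over 20% of the ionomycin maximum, relative to buffer baseline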;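 further: each well's signal is peak minus trough fluorescence divided by its pre-addition baseline; 0% = buffer wells and 100% = ionomycin wells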
Parental YFP cnt = iodide YFP quench changes in parental YFP-HEK293, counter-screen for TMEM16A inhibitor project, cell-based. ionomycin. YFP ratio F(max-min)/F0 at 10 µM. 2,300 tested, under 10 active. AID 652233, 2013. shares compounds with ANO1 block;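 active means yellow fluorescent protein signal ratio exceeding the buffer control mean by over 5 SD of those controls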;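 further: ratio is mean of duplicate wells from kinetic YFP trace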
ClC-1 inh = ClC-1 chloride channel inhibition, selectivity assay for TMEM16A inhibitor project, cell-based, voltage-dependent ClC-1; ratio percent, % at 10 µM; shares compounds with ANO1 block; AID 652236, 2013; 2,300 tested, under 10 active; CHO ClC-1-YFP, iodide influx fluorescence quench; iodide control reads 0, buffer control 100;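 active means duplicate-mean ratio percent above the mean of iodide-only control wells, which defines zero, plus 5 of their SD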;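 further: higher percent means stronger block of ClC-1 iodide influx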
Numbers without * were called inactive.

Screening COc1cc(NC(=O)Cc2ccccc2)ccc1NC(=O)c1ccccc1 returned cardiac RTF act -2, CRFBP-R2 agonist 0, CRFBP-R2 block 2, ANO1 block inactive, RTF Ca sens inh -2 and ANO1 activ inactive.
`O=C(Nc1ccc2oc(Cc3ccc(Cl)cc3)nc2c1)c1cccnc1` gave cardiac RTF act 1, CRFBP-R2 agonist 0, CRFBP-R2 block -4, ANO1 block inactive, RTF Ca sens inh -17 and ANO1 activ inactive.
O=C(Oc1ccc2ccccc2c1Br)N1CCCCCC1 was read as cardiac RTF act -3, CRFBP-R2 agonist 4, CRFBP-R2 block -16, ANO1 block inactive, RTF Ca sens inh 1 and ANO1 activ inactive.
COc1ccc(-c2csc(NC(=O)C3CCN(C(=O)c4ccc(F)cc4)CC3)n2)cc1OC was read as cardiac RTF act -2, CRFBP-R2 agonist 3, CRFBP-R2 block 7, ANO1 block 100*, RTF Ca sens inh -6, ANO1 activ inactive, TMEM16A reconf 20%*, HEK293 Ca mobil inactive, Parental YFP cnt -0.75 and ClC-1 inh -16.
For C[C@H](CO)N1C[C@H](C)[C@@H](CN(C)S(=O)(=O)c2ccc(C#N)cc2)OCc2cn(nn2)CCCC1=O the results were CRFBP-R2 agonist 0 and CRFBP-R2 block 7.
CCOC(=O)c1ccc(Nc2nc(-c3cccnc3)nc3ccccc23)cc1 was read as cardiac RTF act -4, CRFBP-R2 agonist 1, CRFBP-R2 block -11, ANO1 block 25*, RTF Ca sens inh -8, ANO1 activ inactive, TMEM16A reconf 38%*, HEK293 Ca mobil inactive, Parental YFP cnt -1.2 and ClC-1 inh -20.
COc1ccc(CNC(=O)CCc2c[nH]c3ccccc23)cc1 was read as cardiac RTF act 0, CRFBP-R2 agonist 0, CRFBP-R2 block -8, ANO1 block 100*, RTF Ca sens inh 3, ANO1 activ inactive, TMEM16A reconf inactive, HEK293 Ca mobil inactive, Parental YFP cnt -1.1 and ClC-1 inh -10.
Screening Cc1ccc(S(=O)(=O)N(C)c2ccc(OCC(=O)Nc3nc4ccccc4s3)cc2)cc1 returned cardiac RTF act -2, CRFBP-R2 agonist 3, CRFBP-R2 block 12, ANO1 block inactive, RTF Ca sens inh 4, ANO1 activ inactive, TMEM16A reconf inactive, HEK293 Ca mobil inactive, Parental YFP cnt -0.85 and ClC-1 inh -16.
For Cc1ccc(NC(=O)c2ccc3c(c2)CCN3S(C)(=O)=O)cc1C the results were cardiac RTF act -1, CRFBP-R2 agonist -1, CRFBP-R2 block 5, ANO1 block inactive, RTF Ca sens inh -2 and ANO1 activ inactive.
Screening O=C(Nc1nc(-c2ccc(S(=O)(=O)N3CCCC3)cc2)cs1)c1cccs1 returned cardiac RTF act -2, CRFBP-R2 agonist 1, CRFBP-R2 block -16, ANO1 block 25*, RTF Ca sens inh -3, ANO1 activ inactive, TMEM16A reconf 26%*, HEK293 Ca mobil inactive, Parental YFP cnt -0.75 and ClC-1 inh -6.
CC(C)OC(=O)Cn1cc(C#N)c2ccccc21 was read as cardiac RTF act 3, CRFBP-R2 agonist 1, CRFBP-R2 block -18, ANO1 block inactive, RTF Ca sens inh 1 and ANO1 activ inactive.
`COc1ccccc1NC(=O)CSCc1cc(=O)n2ccsc2n1` gave cardiac RTF act -1, CRFBP-R2 agonist -4, CRFBP-R2 block 2, ANO1 block inactive, RTF Ca sens inh -4 and ANO1 activ inactive.
For COc1cc(C2C(C(=O)c3ccc(C)o3)=C(O)C(=O)N2c2cc(C)on2)cc(Br)c1O (configuration not stated) the results were cardiac RTF act 1, CRFBP-R2 agonist -3, CRFBP-R2 block -18, ANO1 block inactive, RTF Ca sens inh -18 and ANO1 activ inactive.
Screening Cc1ccc(C)c(NC(=O)c2ccccc2O)c1 returned cardiac RTF act -7, CRFBP-R2 agonist 62*, CRFBP-R2 block 25, ANO1 block 25*, RTF Ca sens inh -11, ANO1 activ inactive, TMEM16A reconf 36%*, HEK293 Ca mobil inactive, Parental YFP cnt -1.1 and ClC-1 inh -2.
`O=C(Nc1ccc(Cl)c(Cl)c1)Nc1ccccc1O` gave cardiac RTF act -5, CRFBP-R2 agonist 0, CRFBP-R2 block -1, ANO1 block 100*, RTF Ca sens inh 3, ANO1 activ inactive, TMEM16A reconf 22%*, HEK293 Ca mobil inactive, Parental YFP cnt -1.1 and ClC-1 inh -20.
CCn1nc(C)c(CNC(=O)c2cc(COc3ccc(F)cc3Cl)on2)c1C was read as cardiac RTF act 1, CRFBP-R2 agonist 1, CRFBP-R2 block 5, ANO1 block 25*, RTF Ca sens inh -13, ANO1 activ inactive, TMEM16A reconf 24%*, HEK293 Ca mobil inactive, Parental YFP cnt -1.1 and ClC-1 inh -16.
For CCCCCCc1c(O)c2ccccc2[nH]c1=O the results were cardiac RTF act -4, CRFBP-R2 agonist 0, CRFBP-R2 block -4, ANO1 block inactive, RTF Ca sens inh 4 and ANO1 activ inactive.
`COc1ccc(NC(=O)c2cnc3sccn3c2=O)cc1` gave cardiac RTF act -3, CRFBP-R2 agonist -2, CRFBP-R2 block -1, ANO1 block 100*, RTF Ca sens inh 0, ANO1 activ inactive, TMEM16A reconf inactive, HEK293 Ca mobil inactive, Parental YFP cnt -1 and ClC-1 inh -7.

High-throughput results as filed in PubChem.
